The whole screen tested about 310,000 compounds, of which about 2,200 (0.71%) showed an effect of 50% or more. The effect is printed as a negative number. The sample holds strong results, similar compounds and a random draw of the others, so the mix is not that of the screen.

In this assay the target is human ether-à-go-go-related gene (hERG) potassium channel (human, UniProt Q12809). Briefly: primary screen, population patch clamp on CHO cells stably expressing hERG; higher = less effect of the substance.
Sequence of human ether-à-go-go-related gene (hERG) potassium channel (Q12809 whole entry, looked up): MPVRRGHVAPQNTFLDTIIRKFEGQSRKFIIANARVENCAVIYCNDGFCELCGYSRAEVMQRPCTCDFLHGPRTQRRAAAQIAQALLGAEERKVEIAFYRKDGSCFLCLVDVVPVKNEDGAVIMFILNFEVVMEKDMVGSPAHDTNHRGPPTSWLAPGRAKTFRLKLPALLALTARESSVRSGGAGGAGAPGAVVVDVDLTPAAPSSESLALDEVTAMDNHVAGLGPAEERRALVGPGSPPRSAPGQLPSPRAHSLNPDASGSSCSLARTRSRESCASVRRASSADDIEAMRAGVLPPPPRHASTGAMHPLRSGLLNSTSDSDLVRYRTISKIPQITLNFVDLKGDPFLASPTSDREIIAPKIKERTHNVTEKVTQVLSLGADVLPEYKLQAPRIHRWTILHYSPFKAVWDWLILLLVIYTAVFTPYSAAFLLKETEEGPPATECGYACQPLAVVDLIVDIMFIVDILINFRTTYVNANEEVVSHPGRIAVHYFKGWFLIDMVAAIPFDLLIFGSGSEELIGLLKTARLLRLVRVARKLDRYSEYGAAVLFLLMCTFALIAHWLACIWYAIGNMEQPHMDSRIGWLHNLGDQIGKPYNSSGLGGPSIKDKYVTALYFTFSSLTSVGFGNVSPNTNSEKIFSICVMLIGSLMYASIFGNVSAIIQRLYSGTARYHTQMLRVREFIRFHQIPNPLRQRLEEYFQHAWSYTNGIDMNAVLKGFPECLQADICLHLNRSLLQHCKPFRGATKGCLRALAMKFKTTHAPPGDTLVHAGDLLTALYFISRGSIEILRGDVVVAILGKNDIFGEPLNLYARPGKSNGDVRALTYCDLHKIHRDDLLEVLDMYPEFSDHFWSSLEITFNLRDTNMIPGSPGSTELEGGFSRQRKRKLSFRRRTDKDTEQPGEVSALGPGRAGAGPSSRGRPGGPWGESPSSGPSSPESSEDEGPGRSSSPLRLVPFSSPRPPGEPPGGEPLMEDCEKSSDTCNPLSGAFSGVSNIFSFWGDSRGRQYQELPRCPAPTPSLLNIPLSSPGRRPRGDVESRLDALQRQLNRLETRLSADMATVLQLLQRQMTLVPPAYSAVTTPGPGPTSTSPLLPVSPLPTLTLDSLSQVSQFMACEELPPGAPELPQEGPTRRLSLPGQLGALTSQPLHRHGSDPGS
`Cc1ccc(S(=O)(=O)Nc2ccc3c(c2)nc(CCN2CCCCC2)n3C)cc1`: the “hERG current change (%, negative = inhibition) at 1uM” value is -29.7%.

`Cc1nc2ccc([N+](=O)[O-])cc2c(=O)n1Cc1ccc(F)cc1`: the “hERG current change (%, negative = inhibition) at 1uM” value is -9.51%.

Take `N=c1c(C(=O)NCC2CCCO2)cc2c(=O)n3ccccc3nc2n1Cc1ccccc1Cl` (centres unmarked): the “hERG current change (%, negative = inhibition) at 1uM” value was -46.8%.

With `O=C(CCNS(=O)(=O)c1cccs1)N1CCN(c2cccc(C(F)(F)F)c2)CC1`, the “hERG current change (%, negative = inhibition) at 1uM” value is -2.16%.

Turning to `CCOCCCNS(=O)(=O)c1ccc(NC(=O)C2CC(=O)N(c3ccc(C)cc3)C2)cc1` (centres unmarked), the “hERG current change (%, negative = inhibition) at 1uM” value is recorded as 11.4%.

For `CC(C)Cc1cc(CN2CCC(CO)(Cc3cccc(C(F)(F)F)c3)CC2)[nH]n1`, the “hERG current change (%, negative = inhibition) at 1uM” value is given as -66%.

Regarding `Cl.O=C(CN1CCN(c2ccc(F)cc2)CC1)N1CCC(Cc2ccccc2)CC1`, the “hERG current change (%, negative = inhibition) at 1uM” value is on record as -5.57%.

Take `COc1cc2c(C(=O)N3CCCc4ccccc43)cn(C)c(=O)c2cc1OC`: the “hERG current change (%, negative = inhibition) at 1uM” value came out at 7.48%.

For the compound `CC1(C)CC(=O)c2cc(OCC(=O)NCCN3CCOCC3)ccc2O1`, the “hERG current change (%, negative = inhibition) at 1uM” value amounted to 16.6%.

Consider `CCCCN(C)C(=O)C1CCN(Cc2cccnc2)CC1`, for which the “hERG current change (%, negative = inhibition) at 1uM” value was 10.1%.

In the case of `COC(=O)C1=C(CSCc2ccco2)NC(=O)NC1c1cc(C)ccc1C` (centres unmarked), the “hERG current change (%, negative = inhibition) at 1uM” value was -8.26%.

Consider `O=C(CN1CCN(c2ccc([N+](=O)[O-])cc2)CC1)Nc1nccs1`, for which the “hERG current change (%, negative = inhibition) at 1uM” value is given as -29.3%.

As to `c1ccc(CSc2nncn2-c2ccccn2)cc1`, the “hERG current change (%, negative = inhibition) at 1uM” value stood at 7.05%.

For the compound `O=C(c1ccco1)N1CCN(Cc2nnc(-c3ccccc3)o2)CC1`, the “hERG current change (%, negative = inhibition) at 1uM” value is on record as -6.25%.

On to `COc1ccc(C2=CSC3=NCCN23)cc1[N+](=O)[O-]`, for which the “hERG current change (%, negative = inhibition) at 1uM” value came out at 2.48%.

With `O=C(Nc1ccc(N2CCN(C(=O)c3ccco3)CC2)cc1)c1cc(Br)ccc1Cl`, the “hERG current change (%, negative = inhibition) at 1uM” value is 8.3%.

Take `Cc1cccc(CN2CCCC(C(=O)c3ccc4c(c3)OCO4)C2)n1` (centres unmarked): the “hERG current change (%, negative = inhibition) at 1uM” value is reported as -16.8%.

For the compound `CCOC(=O)CNc1c(-c2ccc(O)cc2)nc2ccc(Cl)cn12.Cl`, the “hERG current change (%, negative = inhibition) at 1uM” value is recorded as -13.3%.

`CC(=O)Nc1ccc(S(=O)(=O)NCc2ccc(C(=O)NCCCN3CCC(C)CC3)cc2)cc1`: the “hERG current change (%, negative = inhibition) at 1uM” value worked out at 16.7%.

On to `O=S(=O)(c1ccc(OCC(O)CN2CCC(Cc3ccccc3)CC2)cc1)N1CCOCC1` (centres unmarked), for which the “hERG current change (%, negative = inhibition) at 1uM” value turned out to be -10.3%.

Regarding `COCCn1c(SCCN2CCCCC2)nc2ccccc2c1=O`, the “hERG current change (%, negative = inhibition) at 1uM” value is on record as -53.3%.

Turning to `O=C(CN1CCN(CCC(=O)Nc2ccccc2F)CC1)Nc1ccc(Cl)cc1`, the “hERG current change (%, negative = inhibition) at 1uM” value is given as -84.3%.

Turning to `Br.CCn1c2c(c(=N)c3c1CCC3)CCC2`, the “hERG current change (%, negative = inhibition) at 1uM” value was determined as 6.51%.

Consider `Cl.c1ccc2c(NCC3CCCO3)nc(N3CCCCC3)nc2c1` (centres unmarked), for which the “hERG current change (%, negative = inhibition) at 1uM” value was -49.3%.

Regarding `CCN1CCN(CCc2nc3cc(NC(=O)COc4ccc(Cl)cc4)ccc3n2C)CC1`, the “hERG current change (%, negative = inhibition) at 1uM” value came to -26.8%.

As for `CCOc1ccc(C(=S)N2CCN(C)CC2)cc1`, the “hERG current change (%, negative = inhibition) at 1uM” value is -84.3%.

As for `Cn1c(=O)c(C(=O)CN2CCCCC2)c(N)n(Cc2ccccc2)c1=O`, the “hERG current change (%, negative = inhibition) at 1uM” value is listed as 6.17%.

On to `COCCn1c(SCc2ccccc2)nc2c1c(=O)[nH]c(=O)n2C`, for which the “hERG current change (%, negative = inhibition) at 1uM” value was found to be 11.8%.

Regarding `COc1ccc(OCCSc2nc(C)c(Cc3ccccc3)c(=O)[nH]2)cc1`, the “hERG current change (%, negative = inhibition) at 1uM” value was 7.38%.

Consider `O=C(CSCc1c(F)cccc1Cl)NCC1CCCO1` (centres unmarked), for which the “hERG current change (%, negative = inhibition) at 1uM” value is reported as -1.83%.

Take `CCN(CC)S(=O)(=O)c1ccc(C)c(NC(=O)CNCCN(C(C)C)C(C)C)c1.O=C(O)C(=O)O`: the “hERG current change (%, negative = inhibition) at 1uM” value was -66.5%.

Turning to `Cc1ccc(NC(=O)c2ccsc2)cc1NS(C)(=O)=O`, the “hERG current change (%, negative = inhibition) at 1uM” value was determined as 15.1%.

Turning to `O=C(CCc1ccc(S(=O)(=O)NCCc2ccccc2)cc1)NCc1ccco1`, the “hERG current change (%, negative = inhibition) at 1uM” value stood at 6%.

For the compound `CN/C=C(/Cl)P(=O)(OC(C)C)OC(C)C`, the “hERG current change (%, negative = inhibition) at 1uM” value was 11%.

Regarding `CCCNC(=O)COc1coc(CN2CCN(Cc3ccccc3)CC2)cc1=O`, the “hERG current change (%, negative = inhibition) at 1uM” value is 15.2%.

With `Cc1cccn2c(=O)nc(SCC(=O)NCc3ccc4c(c3)OCO4)nc12`, the “hERG current change (%, negative = inhibition) at 1uM” value came out at -1.11%.

For the compound `O=C(Cn1c(=O)c(C(F)(F)F)nc2ccccc21)N1CCC2(CC1)OCCO2`, the “hERG current change (%, negative = inhibition) at 1uM” value is recorded as -0.212%.

Take `Cc1cc(C)nc(N2CCC(C(=O)NCc3ccccc3F)CC2)n1`: the “hERG current change (%, negative = inhibition) at 1uM” value is reported as 1.75%.

For the compound `O=C(Nc1cccc(C(=O)O)c1)/C(=C\c1ccc2c(c1)OCO2)NC(=O)c1ccccc1`, the “hERG current change (%, negative = inhibition) at 1uM” value was 3.01%.

On to `CC(C(=O)Oc1ccc2c(c1)OCO2)N1C(=O)c2ccccc2C1=O` (centres unmarked), for which the “hERG current change (%, negative = inhibition) at 1uM” value is -1.93%.

For the compound `CCOC(=O)C1(CCOc2ccccc2)CCN(Cc2cccn2-c2cccnc2)CC1`, the “hERG current change (%, negative = inhibition) at 1uM” value was 9.53%.

Take `CCCN(CCC)CCCNC(=O)C1CCN(S(=O)(=O)c2cccc3nsnc23)CC1`: the “hERG current change (%, negative = inhibition) at 1uM” value is on record as 12.5%.

`CCC(=O)c1ccc(OCC(O)CN2CCN(C(c3ccccc3)c3ccccc3)CC2)cc1` (centres unmarked): the “hERG current change (%, negative = inhibition) at 1uM” value was -51.4%.

As to `Cc1cc(C)n(CCCN2CCC(C(=O)Nc3cccc(-c4cccc(F)c4)c3)CC2)n1`, the “hERG current change (%, negative = inhibition) at 1uM” value was -59.9%.

(Values after article PMC4336329 (PLoS ONE, 2015).)
